Compound activity: PubChem BioAssay, Sanford-Burnham Center for Chemical Genomics
The sample as a whole holds a higher share of hits than the screen did.
Artemis inh: inhibitors of human Artemis endonuclease activity; Q96SD1; AID 686954; recombinant Artemis, quenched FAM hairpin cleavage fluorescence; 0.78% of 30,000 active; inhibition, % at 10 µM;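 active = at 10 µM dose, at least 30% inhibition, measured as corrected fluorescence normalized to stimulator and neutral control wells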
Target sequence (Q96SD1 whole entry, looked up): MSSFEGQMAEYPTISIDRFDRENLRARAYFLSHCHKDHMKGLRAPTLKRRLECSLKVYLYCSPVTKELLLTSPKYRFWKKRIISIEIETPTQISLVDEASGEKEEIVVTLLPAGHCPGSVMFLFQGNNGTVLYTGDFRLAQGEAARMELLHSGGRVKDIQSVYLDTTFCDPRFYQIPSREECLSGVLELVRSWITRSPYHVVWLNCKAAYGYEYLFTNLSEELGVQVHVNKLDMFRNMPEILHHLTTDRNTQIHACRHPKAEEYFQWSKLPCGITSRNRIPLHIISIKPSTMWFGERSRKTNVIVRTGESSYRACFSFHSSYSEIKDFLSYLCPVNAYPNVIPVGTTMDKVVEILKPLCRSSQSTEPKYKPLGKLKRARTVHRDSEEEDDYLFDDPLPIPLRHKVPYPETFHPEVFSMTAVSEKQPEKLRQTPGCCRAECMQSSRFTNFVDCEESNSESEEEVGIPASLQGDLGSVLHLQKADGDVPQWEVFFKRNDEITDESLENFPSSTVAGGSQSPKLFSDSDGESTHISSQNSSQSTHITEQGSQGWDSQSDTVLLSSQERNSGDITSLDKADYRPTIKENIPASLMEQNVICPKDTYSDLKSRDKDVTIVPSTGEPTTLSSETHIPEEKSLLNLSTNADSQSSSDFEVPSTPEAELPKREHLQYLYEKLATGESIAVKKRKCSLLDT
A number is an active result; – = inactive.

SMILES	Artemis inh
CCCCOc1ccc(CNC(=S)N/N=C/c2ccc(OC)c(OC)c2)cc1	–
COc1ccc(C2CC2/C(=N/OC(=O)c2cccs2)c2ccccc2)cc1 (stereo not drawn)	–
c1ccc(CN2CCN(c3nc(-c4ccccc4)nc4ccccc34)CC2)cc1	–
C1CCC(c2nn3c(-c4n[nH]c5c4CCC5)nnc3s2)CC1	–
COc1cccc(C2CC(c3ccc(Cl)cc3Cl)Nc3nc(N)nn32)c1 (stereo not drawn)	–
CCOc1ccc(/C(O)=C2/C(=O)C(=O)N(c3nc(C)c(C)s3)C2c2ccco2)cc1 (stereo not drawn)	43
N#Cc1c(NCCN)nc(NCc2ccccc2)c2c1CCN(Cc1ccccc1)C2	58
COc1ccc(NC(=O)CSc2nc3c(cc2C#N)CN(C)CC3)cc1	37
Cc1ccc(NC(=O)c2cc(S(=O)(=O)c3ccccc3)ccc2Cl)cc1	–
COc1cc2c(C#N)c(N3CCN(c4ccccc4OC)CC3)nc(N)c2c(N)n1	45
Nc1c(C(O)(C(F)(F)F)C(F)(F)F)cc(C(O)(C(F)(F)F)C(F)(F)F)c2ccccc12	–
COc1cc(NC(=S)N2CCN(C(c3ccccc3)c3ccccc3)CC2)cc(OC)c1	–
CCCc1cc2c(cc1NC(=O)c1ccc(Br)cc1)OCO2	–
CNC(=O)c1nnn(Cc2ccccc2)c1NC(=O)C(F)(F)F	–
COc1ccccc1Nc1nc(C)cc(C)c1C(N)=O	–
COc1ccc2nc(NC(=O)C3CCCN(S(=O)(=O)c4cccs4)C3)sc2c1 (stereo not drawn)	40
COc1ccccc1CN(C(=O)c1ccco1)C(C(=O)NC1CCCC1)c1ccncc1 (stereo not drawn)	83
Nc1c(C(=O)c2ccccc2)sc2snc(SCC(=O)c3ccccc3)c12	–
CCOC(=O)c1ccc(NC(=O)CNS(=O)(=O)c2ccccc2)cc1	–
COc1ccc(-c2c(C#N)c(SCC(=O)Nc3ccccc3)nc3c2CCCC3)cc1	–
Oc1c(Br)cc(Br)cc1/C=N/c1nc2c(s1)CCCC2	–
N#C/C(=C\c1ccc(Cl)cc1)c1nc2ncccc2[nH]1	–
CC(=O)C1=NN(c2ccccc2)C2(S1)S/C(=C\c1ccccc1)C(=O)N2c1ccccc1 (stereo not drawn)	–
N#Cc1c(N2CCCC2)nc(N)c2c(N)nc(N3CCCC3)cc12	67
O=C(Nc1nc2n(n1)C(c1ccccc1)C=C(c1ccccc1)N2)c1ccco1 (stereo not drawn)	–
SMILES	Artemis inh
CC(=O)N(C)c1nnc(-c2ccccn2)s1	–
Cc1cc(C)c(C(N)=O)c(Nc2ccc3c(c2)OCCO3)n1	–
Cc1csc(NC(=O)Cc2c[nH]c3ccccc23)n1	–
COc1ccc(CCNC(=O)c2ccc(NS(=O)(=O)c3c(C)noc3C)cc2)cc1OC	–
CNS(=O)(=O)c1cnccc1N1CCN(c2cccc(C(F)(F)F)c2)CC1	–
Cn1c(Oc2ccccc2NCc2cccc(Br)c2)cc(=O)n(C)c1=O	–
N#Cc1c(-c2ccc(Cl)cc2)ccn2nc(C3CCCCC3)nc12	–
Nc1[nH]nc2nc(NCc3ccccc3)c3c(c12)CCN(Cc1ccccc1)C3	–
O=C(NCC1c2ccccc2CCN1C(=O)CN1C(=O)c2ccccc2C1=O)C1CCCCC1 (stereo not drawn)	–
CCNc1ccc(Br)cc(C(=O)/C=C/c2ccc3c(c2)OCO3)c1=O	34
c1ccc(-c2nc3c(ccc4ccccc43)[nH]2)nc1	44
CCOC(=O)CCCNC(=O)COC(=O)c1ccc(O)cc1	–
COc1ccccc1S(=O)(=O)Nc1ccc(-c2nnc3n2CCCCC3)cc1	–
CCCCSc1nc(C)cc(C)c1S(=O)(=O)c1ccccc1C	–
CCOC(=O)/C(N=Nc1ccc(F)cc1)=C(/O)c1ccc([N+](=O)[O-])cc1	–
Cc1nnc(-c2ccccc2)c(=O)n1/N=C/c1c(O)ccc2ccccc12	47
COc1ccccc1N1CCN(c2nnc(-c3ccc(F)cc3)c3ccccc23)CC1	–
O=C(Nc1ccc(N2CCCCC2)cc1)c1ccc(F)cc1	–
Cc1ccc(C)c(S(=O)(=O)N2CCN(CC(=O)N3CCc4ccccc4C3)CC2)c1	–
Cc1cc(C(=O)N/N=C/c2cc(Br)ccc2OC(=O)c2ccccc2)n[nH]1	–
N#Cc1c(C(F)(F)F)cc(C2CC2)nc1N1CCCC1	–
O=C(CCc1nc2ccccc2[nH]1)Nc1ccc2c(c1)OCO2	–
Cc1ccc(C(=O)Nc2ccc3cn[nH]c3c2)cc1S(=O)(=O)N1CCCCC1	–
O=c1c2ccccc2nc(-c2ccco2)n1/N=C/c1ccccc1O	–
N#Cc1c(N2CCCCC2)nc(N)c2c(N)nc3c(c12)CC(c1ccccc1)O3 (stereo not drawn)	–
SMILES	Artemis inh
COc1ccc(C2CC(c3ccccc3)n3nc(NC(=O)c4cccs4)nc3N2)cc1 (stereo not drawn)	59
Oc1ccc2ccccc2c1/C=N/c1nc2c(s1)CCCC2	63
CCC(C)(C)n1nnnc1C(c1ccc(C)cc1)N(Cc1ccco1)Cc1cccs1 (stereo not drawn)	–
COc1ccccc1N1CCN(c2nc(N)c(C#N)c(CC#N)c2C#N)CC1	–
CCOc1ccc(OCC)c(NC(=O)C2CCCN(S(=O)(=O)c3cccs3)C2)c1 (stereo not drawn)	–
Cc1ccc(-c2cc(C(=O)n3cnc4ccccc43)c3ccccc3n2)cc1C	–
Cc1[nH]c2ccccc2c1C(c1ccccn1)c1c(C)[nH]c2ccccc12	–
COc1ccc(C(=O)CSc2nnc(-c3ccccc3)o2)cc1	–
COc1ccc(CNC(=O)c2ccc(=O)oc2)cc1OC	–
COc1cccc(/C=N/NC(=O)c2[nH]c(C)c(C(=O)N/N=C/c3cccc(OC)c3O)c2C)c1O	91
CCN(CC)c1ccc(-c2nn3c(-c4n[nH]c5c4CCC5)nnc3s2)cc1	58
Cc1ccc(C(=O)CSc2nnc(-c3ccco3)n2CC2CCCO2)cc1 (stereo not drawn)	–
CCOC(=O)c1sc(NC(=O)c2cc(-c3ccccc3)nc3ccccc23)c(C#N)c1C	–
CCCCOc1ccc(C2(C)CC(=O)NC2=O)cc1 (stereo not drawn)	–
CCNc1nc(NC(C)C)nc(OCC)n1	–
Fc1ccc(C2=Nn3c(nnc3-c3n[nH]c4c3CCC4)SC2)cc1	–
Cc1cc(C(=O)CSc2nnc(-c3cccnc3)n2-c2ccccc2F)c(C)n1CC1CCCO1 (stereo not drawn)	–
CC(=O)N/C(=C/c1ccc2c(c1)OCO2)C(=O)NCCCO	–
CCc1nc(NCCCCCO)c2nnn(Cc3ccccc3F)c2n1	–
COC(=O)c1cc(-c2c[nH]c3ccccc23)n[nH]1	–
Cc1cc(C)c(C(N)=O)c(Nc2cccc3ccccc23)n1	34
O=c1[nH]c(-c2ccccn2)nc2ccccc12	–
COc1ccccc1OCCC(=O)OCC(=O)Nc1ncc(Cl)cc1Cl	–
COc1ccccc1NC(=O)c1[nH]c(C)c(C(C)=O)c1C	–
COc1ccc(C2CC(c3ccc(Cl)cc3)Nc3nc(NC(=O)c4ccco4)nn32)cc1 (stereo not drawn)	54
SMILES	Artemis inh
Cc1cccc(Sc2c(C=O)c3ccccc3n2C)c1	–
O=C(NCc1cccnc1)/C(=C/c1ccc(-c2cccc(Cl)c2)o1)S(=O)(=O)c1ccccc1	–
COc1ccc(C(=O)Nc2ccc(N3CCCC3)cc2)cc1	62
O=C(NCCN1CCCC1)c1cc(-c2ccncc2)nc2ccc(S(=O)(=O)N3CCOCC3)cc12	–
Oc1ccc2ccccc2c1C=Nc1ccccc1-c1nc2ccccc2[nH]1	–
C=CCn1c(COc2ccccc2)nnc1SC(C)C(=O)N/N=C/c1cc(Cl)ccc1O (stereo not drawn)	–
Clc1cc(CSc2ccccc2)nc(-c2ccccc2)n1	–
COc1cc(C2Nn3c(nnc3-c3ccccc3OC)S2)ccc1O (stereo not drawn)	–
